Hits are enriched below; roughly 11% of the tested compounds scored in any of these assays.
Pf growth 96h – P. falciparum growth inhibition at 96 hour, primary screen for plastid delayed-death inhibitors | P. falciparum luciferase reporter growth, 96 h | Potency, µM (top dose mostly 28.7 µM), for inactives: top-dose activity change, negative = inhibition, hits mostly inhibitors | actives 6.9% (n = 320,000); further: on the % scale 0 is the no-effect control and ±100 the full control effect
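Infected RBCs, 2% Hct / 0.05% parasitemia final; luciferase-reporter P. falciparum; cpd 96 h, 37 C, 5% CO2; luciferase detection reagent; luminescence.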
AMA1-RON2 inh – inhibitors of Plasmodium falciparum AMA1-RON2 interaction. AlphaScreen AMA1-biotinylated RON2 peptide binding. Potency, µM (titrated, usually from 58.2 µM), for inactives: top-dose activity change, negative = inhibition, most hits filed as inhibitors. actives 0.2% (n = 360,000);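 further: 0% = vehicle wells and -100% = peptide control; nearly all actives have a fitted effect of over 45% in size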
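AMA1 (3D7) with his tag at 25 nM final met compounds first, then biotinylated RON2 peptide at 25 nM; detection used donor plus acceptor beads, 10 µg/mL apiece, read by AlphaScreen after 30 min at room temperature.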
Sm TGR block – S. mansoni TGR enzyme inhibition. Q962Y6. purified TGR, DTNB reduction, TNB absorbance 405 nm. Potency, µM (series often up to 114 µM), inactives show at the top dose activity change, negative = inhibition, usual class: inhibitors. actives 3% (n = 360,000); further: on the % scale 0 is the no-effect control and ±100 the full control effect; nearly all actives have a fitted effect of over 60% in size
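TGR 20 nM + NADPH 100 uM (dispensed conc.), cpd preinc 15 min RT; start with NADPH (500 uM addition) then DTNB (15 mM addition). Kinetic TNB absorbance, 405 nm filter. Four-parameter Hill fit across titration.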
NS1 inh – inhibitors of influenza NS1 protein function. Potency, µM (top dose mostly 46.1 µM), for inactives: at the highest dose activity, positive = more growth. actives 0.4% (n = 270,000); calls by dose curve; further: actives are rising curves; nearly all actives have a fitted effect of over 50% in size
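S. cerevisiae expressing influenza A NS1, grown in glucose, washed, then diluted 1:100 into pH 6.0 -URA galactose medium with 23 nl compound. Growth recovery read as OD600; NS1-free strain serves as control.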
Pf growth 48h – inhibits P. falciparum growth in the first generation, 48 h; Potency, µM (titrated, usually from 28.7 µM), for the others: at the top dose activity change, negative = inhibition, hits mostly inhibitors; AID 504832; P. falciparum luciferase growth in erythrocytes, 48 h; actives 5.9% (n = 310,000); further: on the % scale 0 is the no-effect control and ±100 the full control effect
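Luminescence readout; reporter = integrated firefly luciferase in P. falciparum. RBC culture at 2% hematocrit, 0.1% parasitemia final, 37 C/5% CO2; decreased signal taken as growth inhibition.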
* marks the source's active call; other numbers are inactive results; ? = inconclusive; nt = no result shown; [ ] = remark or other dose. Unless noted, the call rests on the fitted dose curve; in most records, active means well fitted curve in the direction sought with a large enough effect; inconclusive means small, poorly fitted or top-dose-only effect, or another doubt; inactive means no such curve, though single readings can be large; an effect the other way counts as inactive or inconclusive. Potency means the concentration at half of the fitted maximal effect.

SMILES	Pf growth 96h	AMA1-RON2 inh	Sm TGR block	NS1 inh	Pf growth 48h
CC(OC(=O)c1cc(S(=O)(=O)N2CCOCC2)ccc1F)C(=O)NC1CCCC1 (stereo not given)	18.7%	-6.4%	-3.2%	nt	-13.4%
CCOC(=O)c1cc(OC(=O)c2ccc(OC)c(OC)c2)n(-c2ccccc2)n1	nt	nt	-18.9%	nt	nt
CC(=O)C1=NN(c2ccccc2)C(c2cccs2)N1c1ccc(N(C)C)cc1 (stereo not given)	2.08µM*	?	0.0%	-3.7%	nt
C=CCn1c(C(c2ccccc2)c2ccccc2)n[nH]c1=S	3.7µM*	46.1%	6.2%	-1.8%	-20.4%
COc1ccccc1N(C)S(=O)(=O)c1ccc(C(=O)Nc2ccc(N3CCOCC3)cc2)cc1	0.0%	-4.3%	7.1%	-6.7%	0.0%
CCc1sc(N(C(=O)Cc2ccccc2)c2ccccc2)nc1-c1ccccc1	nt	-5.1%	-0.3%	4.0%	13.1µM*
N#Cc1c(SCC(=O)Nc2ccc(Cl)cc2Cl)sc2c(O)cc(=O)[nH]c12	5.8%	-13.7%	-11.3%	16.8%	2.94µM*
CC(=O)Nc1ccc(NC(=O)C(C)N(C)CC(=O)Nc2ccccc2Br)cc1 (stereo not given)	-6.5%	64.8%	2.2%	-2.8%	-25.1%[0.00184 µM]
C=CCc1ccccc1OCC(O)CNC (stereo not given)	1.17µM*	-20.4%	25.1µM*	-0.8%	nt
Cc1cc2ccccc2c(=O)n1CC(=O)N(C)c1ccc(F)cc1	10.4µM*	36.2%	-5.9%	-1.7%	10.9%
COCC(=O)Nc1cc(Sc2ccccc2)ccc1N=C(NC(=O)OC)NC(=O)OC	-7.2%	nt	nt	nt	4.8%
Fc1ccc(Oc2cnns2)cc1	17.3%	26.9%	1.7%	nt	0.5%
CCOc1ccc(CC(=O)NCc2ccc3c(c2)CCN3C(=O)c2ccc(F)cc2)cc1OCC	nt	nt	-2.7%	nt	nt
CCn1nc(-c2ccccc2)c(-c2ccccc2)c(C(=O)Nc2ccccc2C(N)=O)c1=O	nt	nt	3.4%	nt	nt
CC(=O)c1c(C)[nH]c(C(=O)Nc2cc(S(=O)(=O)N3CCCCC3)ccc2C)c1C	13.1µM*	0.0%	5.9%	nt	13.1µM*
CC(C(=O)O)c1ccc2c(c1)Cc1cccnc1O2 (stereo not given)	1.51µM*	nt	nt	nt	-7.4%
Cn1c(=O)n(Cc2ccccc2)c(=O)c2c1nc1n2CCN1c1ccccc1	nt	nt	-6.2%	nt	nt
N#Cc1ccc(N2CCCNCC2)nc1	-0.6%	17.2%	28.2µM*	6.4%	3.0%
Oc1ccc(/C=N/NC(=S)Nc2cccnc2)c(O)c1	0.0%	14.4%[11.6 µM]	-17.4%	4.5%	6.57µM*
COc1ccc(C(C(=O)NCC2CCCO2)N(C(=O)c2snc(C(N)=O)c2N)c2ccccc2C)cc1OC (stereo not given)	34.0%	-4.3%	0.1%	28.7%	11.7µM*
CCOC(=O)Cn1c2c(c(=N)c3c1CCC3)CCC2	-0.2%	-6.8%	-1.2%	7.3%	1.04µM*
Cc1cc(NC(=O)c2ccccc2)ccc1NC(=O)c1ccccc1Cl	-5.8%	13.2%	9.8%	8.2%	0.9%
O=C(NCc1ccccc1)C1=C[C@@H](c2csc3ccccc23)C[C@@H](OCc2ccc(CO)cc2)O1	?	0.0%	-0.2%	16.3%	?
COc1ccc(/C=N/NC(=O)c2cccc([N+](=O)[O-])c2)cc1OC	-24.6%	14.7%	nt	5.3%	8.0%
COc1cc2[nH]c(C(=O)N3CCN(C)CC3)cc2c(OC)c1OC	20.3%	-2.9%	-1.5%	12.7%	nt
SMILES	Pf growth 96h	AMA1-RON2 inh	Sm TGR block	NS1 inh	Pf growth 48h
O=C(CCCCCBr)N1CCC(CC2CC(c3cccc(Br)c3)=NO2)(C(=O)NCC2CCCCC2)CC1 (stereo not given)	5.22µM*	-13.2%	-2.4%	-29.5%	?
Cc1ccc2oc(=O)c3cnn(CC(=O)N(C)c4ccc(F)cc4)c3c2c1	nt	nt	-1.9%	nt	nt
Nc1cc(=O)[nH]c(=S)n1-c1ccccc1	-11.2%	0.0%	-2.9%	4.9%	nt
O=C(NC1CCCCC1)c1ccc(S(=O)(=O)NCc2ccco2)cc1	-11.9%	-3.4%	44.7µM*	-1.7%	-21.2%
CCOC(=O)C1CCCN(C(=O)c2cccc(S(=O)(=O)N(C)c3ccc(C)cc3)c2)C1 (stereo not given)	?	-0.6%	-0.3%	nt	13.1µM*
COc1ccc(N(C(=O)/C=C\C(=O)Nc2ccc(Cl)cc2)C(C(=O)NCc2ccco2)c2ccc(C)cc2)cc1 (stereo not given)	nt	nt	7.94µM*	nt	nt
COc1ccc(-c2ccc([C@H]3[C@H]4C=CC[C@@H](C)[C@@H]4C(=O)N3Cc3ccccc3)c(F)c2)cc1	?	10.1%	-18.8%	?	11.7µM*

Screening data: PubChem, National Center for Advancing Translational Sciences (NCATS)
